Screens from PubChem.
Compounds with a hit are over-represented: about 2.4% of the library has one in this group of screens.
D2 PAM-1: D2 dopamine receptor (human) potentiation; potentiation, % at 10 µM; 340,000 tested, 0.34% active; HEK293 T-REx D2, calcium flux, EC20 dopamine potentiation; P14416;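 active means potentiation over 3 SD above the plate norm, cut at about 30% in these data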; further: 0% is about no effect
Target sequence (P14416 whole entry, looked up): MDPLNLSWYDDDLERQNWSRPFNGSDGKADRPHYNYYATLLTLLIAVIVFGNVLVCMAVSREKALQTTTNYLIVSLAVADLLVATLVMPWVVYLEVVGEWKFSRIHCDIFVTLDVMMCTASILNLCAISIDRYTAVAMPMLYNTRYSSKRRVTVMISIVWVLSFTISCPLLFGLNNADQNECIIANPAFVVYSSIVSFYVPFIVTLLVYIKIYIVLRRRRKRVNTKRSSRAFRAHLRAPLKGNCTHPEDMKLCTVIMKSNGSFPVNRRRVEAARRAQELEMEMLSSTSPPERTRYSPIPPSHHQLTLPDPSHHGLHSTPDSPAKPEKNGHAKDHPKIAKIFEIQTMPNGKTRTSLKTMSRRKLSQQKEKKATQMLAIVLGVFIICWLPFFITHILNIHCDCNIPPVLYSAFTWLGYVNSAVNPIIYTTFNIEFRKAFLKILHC
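Tetracycline-induced Hek293 Trex D2 cells, force-coupled to calcium, loaded with no-wash calcium dye. Compound added with 180 s kinetic read for agonism, then EC20 dopamine and a further 180 s read for potentiation.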
D2 ag-1: human D2 receptor agonism in beta-arrestin assay; P14416; DiscoveRx PathHunter D2 beta-arrestin, luminescence, 90 min; 100% = 57 uM dopamine signal; activation, % (test concentration not listed); 360,000 tested, 0.084% active; AID 624465; in the data active means activation above about 40%; inconclusive means between about 15% and that limit
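Agonist mode: compounds alone added to overnight-plated D2 PathHunter cells for 90 min at 37 C, with 57 uM final dopamine (EC100) defining full response. Beta-arrestin recruitment detected by chemiluminescent reagent, read after 1 h at ambient temperature.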
D2 ag-2: agonists of human D2 dopamine receptor | P14416 | AID 485358 | HEK293 T-REx D2 cells, calcium flux agonist mode | activation, % at 2 µM | 340,000 tested, 0.53% active;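 active means activation over 3 SD above normal in the single-dose calcium agonist read, cut at about 30% in these data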; further: 0% is about no effect
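Tetracycline-induced HEK293 T-REx cells with force-coupled D2 receptor, plated overnight at 30 C, loaded with no-wash calcium dye. After a 10 s baseline, compound was pin-added and calcium flux read kinetically for 180 s; calcium rises flagged agonists.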
D2 antagonist: D2 dopamine receptor (human) antagonism | P14416 | HEK293 TREx D2 cells, calcium flux, dopamine EC80 | inhibition, % at 10 µM | 340,000 tested, 2% active | AID 485344; in the data active means inhibition above about 30%; inactive means below that, where a call was filed; further: 0% is about no effect
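Calcium mobilization kinetics were recorded at 1 s intervals in tetracycline-induced HEK293 T-REx D2 cells, first for 180 s after compound addition and then 180 s after EC80 dopamine.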
D2 PAM-2: potentiates the human D2 dopamine receptor allosterically; DiscoveRx D2 beta-arrestin cells, luminescence, 90 min; 100% = 57 uM dopamine signal; potentiation, % (test concentration not listed); 360,000 tested, 0.23% active; AID 624464; in the data active means potentiation above about 50%; inconclusive means mostly about 30% to 49%
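PathHunter beta-arrestin assay in DiscoveRx D2 cells. Compounds were added with an EC20 of dopamine (50 nM final) for 90 min at 37 deg C. Luminescence was read 1 h after detection reagent, with 57 uM dopamine as the EC100 control.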
Numbers without * were called inactive; ? = inconclusive; · = no result shown; ! = not active in a repeat.

SMILES | D2 PAM-1 | D2 ag-1 | D2 ag-2 | D2 antagonist | D2 PAM-2
COC(=O)c1ccccc1-c1c2ccc(=N)cc-2oc2cc(N)ccc12 | -19.7 | -15.6 | 96.6* | 76.9* | -15.0
CCOC(=O)c1ccc(NC(=O)Oc2ccccc2)cc1 | 33.3* | 0.2 | 0.9 | -2.2 | -3.6
CCN1CCN(c2oc(-c3ccccc3)nc2S(=O)(=O)c2ccc(C)cc2)CC1 | -24.1 | -1.4 | -0.2 | 47.2* | -36.0
CCOc1ccc(CCNC(=O)CCn2c(=O)c3cccn3c3ccc(F)cc32)cc1 | 5.7 | · | 0.2 | · | ·
CCOC(=O)c1c(Nc2ccccc2N)cc(C)nc1C | -0.8 | 0.7 | 0.1 | 9.0 | 8.9
COc1cccc2[nH]c(C(=O)NCc3ccccc3)cc12 | -28.0 | -2.0 | -1.7 | 41.7* | -13.0
Clc1ccc(CN2CCC(c3nc4ccc(Cl)cc4[nH]3)CC2)cc1 | -30.1 | -0.9 | 0.1 | 82.2* | -37.1
Cc1cccc(C(=O)N2CCc3cc(CNS(=O)(=O)c4ccc(F)c(Cl)c4)ccc32)c1 | 1.6 | · | -0.9 | · | ·
COc1cccc2cc(C(=O)NCc3ccc(Cl)cc3)c(=N)oc12 | 10.6 | -3.5 | -2.1 | 105.9* | -2.4
COc1ccc(CC(=O)Nc2nncs2)cc1OC | -5.1 | 0.8 | 1.1 | -7.6 | 11.1
CC1=C(C(=O)N(C(C)C)C(C)C)CC(CC(=O)NCCCN(C)C)C(=O)N1CCCN1CCCC1=O (stereo unspecified) | · | -2.8 | · | · | 1.4
Cc1cc(C)cc(NC(=O)CCCn2nc(C)c3c(C)n(-c4ccccc4)nc3c2=O)c1 | 33.2*! | -5.5 | 1.1 | -19.0 | -11.3
COc1cccc(/C=N/NC(=O)CNC(=O)/C=C\c2ccccc2)c1O | -15.9 | 3.3 | 0.0 | 53.8* | 2.1
COc1ccc(CN2CCN(CCCc3ccccc3)CC2)c(OC)c1 | -17.7 | · | 0.0 | -11.4 | ·
CCC(=O)Nc1nnc(S(=O)(=O)N(C)c2cc(C)cc(C)c2)s1 | 9.1 | -2.1 | 0.4 | 1.2 | -11.0
Cc1nc(C)c(C(=O)NCc2ccc(Cl)cc2)o1 | -3.0 | 1.3 | 0.9 | -18.2 | -12.6
COc1ccc(/C=C2\OC(=S)N(C)C2=O)cc1 | -7.7 | -1.2 | -0.9 | -6.3 | -2.4
CCOc1ccccc1OCCN1CCCC1 | -1.0 | -1.6 | 0.5 | -3.5 | -64.8
COc1ccc(C(=O)NCCNC(C)=O)cc1S(=O)(=O)NCc1ccc(Cl)cc1 | 13.6 | -1.9 | 0.6 | -0.3 | -6.3
Cc1ccc(SCC(=O)Nc2cccc(S(=O)(=O)N3CCOCC3)c2)cc1C | 8.5 | -1.8 | 0.4 | 34.9* | -3.6
COc1ccccc1-c1cc(C(=O)NCc2ccc(F)cc2)no1 | -13.3 | -1.8 | 0.8 | 74.1* | -23.3
O=C(c1cc(COc2c(F)cccc2F)on1)N1CCC(c2ccccc2F)C1 (stereo unspecified) | -11.4 | -4.8 | 0.9 | -5.7 | -2.7
CN(CCCCN1CCOCC1)Cc1nc(-c2ccc3c(c2)OCO3)no1 | -2.5 | -1.3 | -0.3 | 1.6 | -11.8
CC(=O)N1CCN(c2ccc(S(=O)(=O)N3CCCCC3)cn2)CC1 | 3.5 | -0.3 | 0.8 | 37.7* | 7.7
CC(NS(=O)(=O)c1ccc(OCC(=O)N2CCOCC2)cc1)c1ccccc1 (stereo unspecified) | 7.6 | -0.7 | -0.4 | 30.5* | 9.8
SMILES | D2 PAM-1 | D2 ag-1 | D2 ag-2 | D2 antagonist | D2 PAM-2
Cc1cccc(C(=O)NCCC(=O)N2CCc3ccccc3C2)c1 | -10.6 | -1.8 | 0.0 | 32.1* | -4.9
Cc1cc2c(cc1S(=O)(=O)NCc1ccc(F)cc1)OCC(=O)N2 | 6.1 | · | 1.2 | · | ·
CC1CCCCN1C(=O)c1cccc(NC(=O)c2ccccc2)c1 (stereo unspecified) | -2.5 | -4.0 | -1.0 | 36.5* | -9.0
CC(=N/O)/C(C)=N\NC(=O)c1ccccn1 | -1.7 | 1.0 | 0.2 | -9.9 | -10.9
C[C@H](NC(=O)C1CC(=O)N(c2ccc(F)cc2)C1)C(=O)N1CCCCC1 (stereo partly specified) | -2.2 | 1.3 | -0.8 | 0.5 | -7.1
CCN(CCNc1ccc(Cl)cc1[N+](=O)[O-])C(=O)c1cc([N+](=O)[O-])c(N(C)C)cc1OC | -7.6 | -5.3 | 0.3 | 34.4* | -20.5
CCCCC(=O)Nc1ccc(OCc2cc(=O)n3c(C)csc3n2)cc1 | 5.5 | · | 0.4 | · | ·
CCCCc1ccc(NC(=S)NCCO)cc1 | 13.1 | 0.7 | -0.2 | 30.9* | -8.3
Cn1nnnc1SCCNCc1ccc(OCc2ccc(Cl)cc2)cc1 | -23.2 | · | 0.1 | · | ·
Cc1onc(-c2ccccc2)c1C(=O)N(CC(C)C)c1c(N)n(CC(C)C)c(=O)[nH]c1=O | 30.1* | -2.3 | · | · | -4.1
CC(C)(C)NC(=O)NC(=O)CN1CCc2ccccc21 | 6.2 | -2.6 | -0.8 | 0.1 | 1.0
COc1cccc(N2CCN(c3ncnc4c3[nH]c3ccccc34)CC2C)c1 (stereo unspecified) | 7.8 | · | 0.7 | -8.1 | ·
CNC(=O)c1nnc(Cc2ccc(F)cc2)o1 | 0.0 | -5.0 | -0.7 | 58.1* | -1.8
O=C(COC(=O)c1cc([N+](=O)[O-])ccc1N1CCOCC1)c1ccc(OC(F)F)cc1OC(F)F | -7.1 | ? | 1.6 | 44.0* | -20.5
COc1ccc(S(=O)(=O)N(C)C)cc1NC(=O)COC(=O)c1nc2nccc(C)n2n1 | 6.8 | -2.1 | -0.9 | 40.4* | -11.4
CCOC(=O)c1c(NC(=O)C(C)Oc2ccccc2F)sc(C(C)=O)c1C (stereo unspecified) | -3.6 | · | · | · | ·
O=C(OCc1ccccc1)C1CCN(S(=O)(=O)c2cccs2)CC1 | · | -2.6 | · | · | -6.2
CC1=CC(=O)CC2C1(C)CCC(C)C2(C)CCC(C)CC(=O)O (stereo unspecified) | 2.3 | 1.6 | 0.0 | 32.3* | -18.1
Cc1ccc(NC(=S)NC2CC3CCCC(C2)N3Cc2cccs2)cc1 (stereo unspecified) | -23.1 | -3.0 | 0.9 | 71.9* | -38.3
CCCCNC(=S)N/N=C/c1ccc(C#N)cc1 | 9.6 | 2.9 | -3.4 | 39.3* | 9.3
O=C(Nc1ccccc1C(=O)Nc1ccccc1)c1cccs1 | · | 1.5 | -2.2 | -18.5 | -2.4
NC(=O)CCC(NC(=O)c1ccc(Cl)cc1)C(=O)NCCc1ccc2c(c1)OCCO2 (stereo unspecified) | 8.0 | -5.9 | -0.3 | 42.2* | -11.5
Cc1cc(N2CCCC2)nc(-c2ccccc2O)n1 | 2.8 | -3.2 | 0.2 | 7.8 | -12.5
CCCCc1nc(NCCO)c(C#N)c2c1CCCC2 | -4.0 | -4.8 | 2.1 | 48.2* | -11.7
O=C(NC1CCCC1)c1cc(-c2ccccc2O)on1 | -6.0 | -5.8 | -0.3 | 47.5* | -6.9
Cc1ccc(-n2c(=O)c3c4c(sc3n(Cc3cccc(Cl)c3)c2=O)CCC4)cc1C | 0.2 | · | 0.7 | · | ·
COc1cccc(CNC(=O)C2CCN(Cc3cc4ccccc4n3Cc3ccc(C)cc3)CC2)c1 | 0.6 | · | 0.3 | · | ·
